Data as given in PubChem BioAssay (NCATS).
Inconclusive results are not listed. The source made the active and inactive calls. Unless noted, calls come from the whole dose curve; as a rule, active = well fitted curve in either direction with a large enough effect (not every such curve was filed as active); inconclusive = small, poorly fitted or top-dose-only effect, or another doubt; inactive = flat fitted curve, though single readings scatter.

Legend:
[1] = target: Lysosomal acid glucosylceramidase (Homo sapiens) (UniProt P04062); assay: Glucocerebrosidase-p2 (AID 348; in the data active = potency below about 10 µM; note: potency is the fitted concentration of half-maximal effect); details: purified GBA, blue fluorogenic substrate, 40 min
Chain of Lysosomal acid glucosylceramidase (Homo sapiens) (P04062 whole entry, looked up): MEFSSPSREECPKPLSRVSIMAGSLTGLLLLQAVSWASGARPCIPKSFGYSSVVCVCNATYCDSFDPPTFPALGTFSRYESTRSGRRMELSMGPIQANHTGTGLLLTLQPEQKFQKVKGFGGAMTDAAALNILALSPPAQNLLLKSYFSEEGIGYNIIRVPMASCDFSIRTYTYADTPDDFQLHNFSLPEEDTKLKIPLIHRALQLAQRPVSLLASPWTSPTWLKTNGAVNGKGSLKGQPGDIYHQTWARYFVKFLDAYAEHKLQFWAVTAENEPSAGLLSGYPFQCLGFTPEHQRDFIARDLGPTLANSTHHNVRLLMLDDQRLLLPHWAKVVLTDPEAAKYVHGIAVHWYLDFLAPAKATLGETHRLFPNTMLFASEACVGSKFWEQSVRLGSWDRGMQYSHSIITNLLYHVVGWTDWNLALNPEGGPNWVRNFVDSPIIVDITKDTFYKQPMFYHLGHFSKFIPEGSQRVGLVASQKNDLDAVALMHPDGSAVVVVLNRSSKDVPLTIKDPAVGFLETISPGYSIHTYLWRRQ
How it was run: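 Compounds titrated from 0.6 nM upwards against 0.2 nM enzyme in pH 5.9 citric acid/KH2PO4, taurocholate, tween-20; blue fluorogenic substrate 80 uM, 40 min room temperature, stopped and read Ex 365/Em 440 for AC50.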

[2] = AP1 Signaling Pathway (AID 357); details: ME-180 AP-1-bla reporter, EGF-induced, beta-lactamase ratio, 5 h; at 7.69 µM (top of the series) unless noted;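 note: ME-180 reporter cells stimulated with EGF at its EC50 level; % is set by controls: 0 for no effect and ±100 for the full control effect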
How it was run: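 Read-out was the 460nm/530nm emission ratio (excitation 405nm) after CCF4 loading for 2.5 hours at room temperature. Cells carried an AP-1-driven beta-lactamase reporter, were stimulated with EC50 EGF plus compound for 5 hours, and AC50 values came from titrations.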

[3] = target: Cytochrome P450 1A2 (Homo sapiens) (UniProt P05177); assay: p450-cyp1a2 (AID 410; calls by dose curve; note: potency is the fitted concentration of half-maximal effect;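 for activity change, negative = inhibition: -100% = full effect of reference inhibitor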); details: recombinant CYP1A2, luciferin-ME demethylation, luminescence; series mostly up to 57 µM
Chain of Cytochrome P450 1A2 (Homo sapiens) (P05177 whole entry, looked up): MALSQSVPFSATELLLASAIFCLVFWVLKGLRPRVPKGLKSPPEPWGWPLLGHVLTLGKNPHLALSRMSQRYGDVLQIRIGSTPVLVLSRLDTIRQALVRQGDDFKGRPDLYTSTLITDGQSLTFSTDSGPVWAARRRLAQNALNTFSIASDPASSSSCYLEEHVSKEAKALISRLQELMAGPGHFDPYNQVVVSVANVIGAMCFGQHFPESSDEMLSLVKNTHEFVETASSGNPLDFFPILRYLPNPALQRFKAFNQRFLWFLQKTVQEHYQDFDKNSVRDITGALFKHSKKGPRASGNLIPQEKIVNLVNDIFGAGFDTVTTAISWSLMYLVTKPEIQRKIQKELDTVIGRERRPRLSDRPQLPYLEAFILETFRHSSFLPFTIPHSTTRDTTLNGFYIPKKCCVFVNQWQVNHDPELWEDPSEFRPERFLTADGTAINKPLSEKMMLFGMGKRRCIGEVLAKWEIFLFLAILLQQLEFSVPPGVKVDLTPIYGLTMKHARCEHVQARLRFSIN
How it was run: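 Human CYP1A2 (20nM) demethylated Luciferin-ME at its Km (100uM) in 100mM KPO4. After 10 min compound preincubation, NADPH regeneration ran the reaction 60 min at room temperature. Luciferin was read by luminescence, normalized to 57 uM furafylline.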

[4] = Stat Signaling Pathway (AID 446); details: ME-180 SIE beta-lactamase reporter, IL-6 stimulated, 5 h; at 7.69 µM (top of the series) unless noted;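 note: ME-180 cervical cancer cells given 40 pM IL-6 alongside compound; SIE-controlled beta-lactamase reporter measured as 460/530 nm FRET emission ratio; % is set by controls: 0 for no effect and ±100 for the full control effect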
How it was run: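 Screening format detects activators and inhibitors alike: ME-180 SIE-bla cells stimulated at 40 pM IL-6 for 5 hrs with compound, then dual-emission beta-lactamase read at 405 nm excitation.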

[5] = target: Glucocorticoid receptor (Homo sapiens) (UniProt P04150); assay: GR-EFC Redistribution (AID 451; calls by dose curve; note: potency is the fitted concentration of half-maximal effect); details: CHO-K1 GR-EFC translocation, beta-gal luminescence, 2 h
Chain of Glucocorticoid receptor (Homo sapiens) (P04150 whole entry, looked up, the tested form may be a part): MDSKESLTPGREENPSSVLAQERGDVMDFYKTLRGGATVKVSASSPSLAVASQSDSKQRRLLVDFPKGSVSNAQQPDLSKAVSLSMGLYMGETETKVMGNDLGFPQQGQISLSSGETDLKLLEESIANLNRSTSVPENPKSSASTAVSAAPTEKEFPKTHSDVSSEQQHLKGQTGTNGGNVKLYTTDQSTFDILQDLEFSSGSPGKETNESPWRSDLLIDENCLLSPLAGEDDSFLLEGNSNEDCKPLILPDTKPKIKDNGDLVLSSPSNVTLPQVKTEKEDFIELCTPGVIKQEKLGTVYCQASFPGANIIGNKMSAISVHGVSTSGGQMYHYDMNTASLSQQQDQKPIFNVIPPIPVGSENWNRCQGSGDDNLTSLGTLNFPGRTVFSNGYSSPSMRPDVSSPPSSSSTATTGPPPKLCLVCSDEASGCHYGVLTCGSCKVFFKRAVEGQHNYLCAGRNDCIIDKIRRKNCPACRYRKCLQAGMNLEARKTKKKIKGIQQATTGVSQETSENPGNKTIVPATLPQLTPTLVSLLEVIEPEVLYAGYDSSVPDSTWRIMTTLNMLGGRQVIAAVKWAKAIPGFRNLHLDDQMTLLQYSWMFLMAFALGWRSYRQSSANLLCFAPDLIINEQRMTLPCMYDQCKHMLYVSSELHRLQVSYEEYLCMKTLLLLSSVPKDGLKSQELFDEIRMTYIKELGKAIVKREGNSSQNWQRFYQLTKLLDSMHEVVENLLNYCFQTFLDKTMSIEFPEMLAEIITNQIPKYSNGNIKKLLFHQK
How it was run: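 CHO-K1 cells expressing nuclear EA and GR-ED fragments of b-gal; compounds titrated up to 46 uM final, 2 h at 37 C. GR nuclear translocation read as complemented b-gal luminescence after 1 h RT detection.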

[6] = target: Mitogen-activated protein kinase 10 (Mus musculus) (UniProt Q61831); assay: JNK3 AlphaScreen Assay (AID 530); details: JNK3 lysate, c-Jun phosphorylation; series mostly up to 57.1 µM;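 note: kinase came from lysate of stimulated human HepG2 cells; signal reports phosphorylation of biotinylated GST-cJun 1-79 at Ser73 with 10 µM ATP; % is set by controls: 0 for no effect and ±100 for the full control effect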
How it was run: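 qHTS format: compounds tested as titrations against IL-1beta/TNF-alpha-activated HepG2 lysate JNK3 with biotin-GST-cJun substrate and 10 uM ATP at room temperature. Loss of anti-phospho-cJun AlphaScreen signal indicates inhibition.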

[7] = target: 3',5'-cyclic-AMP phosphodiesterase 4B (Homo sapiens) (UniProt Q07343); assay: qHTS Assay for Inhibitors of PDE-IV (AID 607; active = well fitted activation curve with a large enough effect in the main read-out, with a control signal flat, not every such curve was filed as active; note: % of control where 0% means no effect); details: HEK293 ACTOne CNG channel cells, membrane potential fluorescence; series mostly up to 22.9 µM
Chain of 3',5'-cyclic-AMP phosphodiesterase 4B (Homo sapiens) (Q07343 whole entry, looked up): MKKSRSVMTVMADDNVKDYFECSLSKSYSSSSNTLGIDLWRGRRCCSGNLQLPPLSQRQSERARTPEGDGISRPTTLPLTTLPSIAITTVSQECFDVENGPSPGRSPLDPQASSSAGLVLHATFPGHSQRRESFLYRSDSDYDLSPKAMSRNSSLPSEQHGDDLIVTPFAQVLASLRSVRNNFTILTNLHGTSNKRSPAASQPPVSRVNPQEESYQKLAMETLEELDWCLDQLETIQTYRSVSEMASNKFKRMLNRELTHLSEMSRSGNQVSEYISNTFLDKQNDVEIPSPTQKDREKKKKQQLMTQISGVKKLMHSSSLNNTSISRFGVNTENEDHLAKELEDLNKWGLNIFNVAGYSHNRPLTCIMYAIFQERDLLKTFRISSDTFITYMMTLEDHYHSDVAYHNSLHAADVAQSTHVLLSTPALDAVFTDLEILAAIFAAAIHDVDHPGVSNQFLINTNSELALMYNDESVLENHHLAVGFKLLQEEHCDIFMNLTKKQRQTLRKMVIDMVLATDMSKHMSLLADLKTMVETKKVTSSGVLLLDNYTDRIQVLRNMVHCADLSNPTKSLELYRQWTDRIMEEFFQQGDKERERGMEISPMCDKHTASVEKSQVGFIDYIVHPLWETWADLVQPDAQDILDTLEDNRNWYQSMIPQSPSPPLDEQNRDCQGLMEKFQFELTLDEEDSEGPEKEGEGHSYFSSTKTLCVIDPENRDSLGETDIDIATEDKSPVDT
How it was run: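 The readout is membrane depolarisation from a cAMP-sensing CNG channel, detected with a potential dye at ex 535/em 590. Cells were HEK293-derived (endogenous PDE-IV) at 1000 cells/well, titrated up to 22.9 uM final.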

[8] = target: Cytochrome P450 3A4 (Homo sapiens) (UniProt P08684); assay: qHTS Assay for Activators of Cytochrome P450 3A4 (AID 885; active = well fitted curve in the direction sought with a large enough effect; an effect the other way counts as inactive or inconclusive; note: nearly all actives have a fitted effect of over 65% in size; note: potency is the fitted concentration of half-maximal effect); details: recombinant CYP3A4, Luciferin-PPXE luminescence, 60 min; series mostly up to 57.1 µM
Chain of Cytochrome P450 3A4 (Homo sapiens) (P08684 whole entry, looked up): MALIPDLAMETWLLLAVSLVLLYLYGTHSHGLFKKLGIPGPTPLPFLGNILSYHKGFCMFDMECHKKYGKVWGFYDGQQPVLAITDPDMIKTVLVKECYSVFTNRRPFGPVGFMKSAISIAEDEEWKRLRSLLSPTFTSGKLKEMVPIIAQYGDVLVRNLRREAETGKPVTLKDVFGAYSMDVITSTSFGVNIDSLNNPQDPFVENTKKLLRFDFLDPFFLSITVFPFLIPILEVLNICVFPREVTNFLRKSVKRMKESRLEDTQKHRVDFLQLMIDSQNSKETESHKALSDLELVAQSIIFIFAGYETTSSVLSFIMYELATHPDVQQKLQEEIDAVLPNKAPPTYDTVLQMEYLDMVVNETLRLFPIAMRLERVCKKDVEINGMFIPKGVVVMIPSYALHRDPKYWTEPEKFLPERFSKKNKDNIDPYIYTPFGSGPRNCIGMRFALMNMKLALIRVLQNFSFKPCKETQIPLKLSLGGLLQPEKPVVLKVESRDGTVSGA
How it was run: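 Steps: enzyme/substrate mix dispensed; compound added, 10 min RT; NADPH regeneration solution added, 60 min RT; luciferin detection buffer stops reaction; 20 min later luminescence measured.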

[9] = Primary qHTS for small molecule stabilizers of the endoplasmic reticulum resident proteome: Secreted ER Calcium Modulated Protein (SERCaMP) assay (AID 1508630; active = well fitted curve in the direction sought with a large enough effect; an effect the other way counts as inactive or inconclusive; note: % is set by controls: 0 for no effect and ±100 for the full control effect); details: SH-SY5Y GLuc-SERCaMP (Gaussia luciferase released on ER calcium loss) secretion, thapsigargin, luminescence; series mostly up to 38.4 µM
How it was run: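 GLuc-SERCaMP-expressing SH-SY5Y cells, pretreated 16 h with compound, are challenged with thapsigargin to empty ER calcium stores; after 4 h, coelenterazine is added directly to the medium and luminescence is imaged.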

[10] = target: Cytochrome P450 3A4 (Homo sapiens) (UniProt P08684); assay: qHTS Assay for Inhibitors and Substrates of Cytochrome P450 3A4 (AID 884; active = well fitted curve in the direction sought with a large enough effect; an effect the other way counts as inactive or inconclusive; note: nearly all actives have a fitted effect of over 50% in size; note: potency is the fitted concentration of half-maximal effect); details: recombinant CYP3A4, Luciferin-PPXE luminescence; series mostly up to 57.1 µM
How it was run: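 20 nM human CYP3A4 with 25 uM Luciferin-PPXE (at KM) in 200 mM KPO4, preincubated 10 min with compound; NADPH regeneration started a 60 min RT reaction. Luciferin detected by luminescence, normalized to 57 uM ketoconazole as full inhibition.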

[11] = target: Cytochrome P450 2D6 (Homo sapiens) (UniProt P10635); assay: qHTS Assay for Inhibitors and Substrates of Cytochrome P450 2D6 (AID 891; active = well fitted curve in the direction sought with a large enough effect; an effect the other way counts as inactive or inconclusive; note: nearly all actives have a fitted effect of over 60% in size; note: potency is the fitted concentration of half-maximal effect); details: recombinant CYP2D6, luciferin-ME EGE luminescence; series mostly up to 57.1 µM
Chain of Cytochrome P450 2D6 (Homo sapiens) (P10635 whole entry, looked up): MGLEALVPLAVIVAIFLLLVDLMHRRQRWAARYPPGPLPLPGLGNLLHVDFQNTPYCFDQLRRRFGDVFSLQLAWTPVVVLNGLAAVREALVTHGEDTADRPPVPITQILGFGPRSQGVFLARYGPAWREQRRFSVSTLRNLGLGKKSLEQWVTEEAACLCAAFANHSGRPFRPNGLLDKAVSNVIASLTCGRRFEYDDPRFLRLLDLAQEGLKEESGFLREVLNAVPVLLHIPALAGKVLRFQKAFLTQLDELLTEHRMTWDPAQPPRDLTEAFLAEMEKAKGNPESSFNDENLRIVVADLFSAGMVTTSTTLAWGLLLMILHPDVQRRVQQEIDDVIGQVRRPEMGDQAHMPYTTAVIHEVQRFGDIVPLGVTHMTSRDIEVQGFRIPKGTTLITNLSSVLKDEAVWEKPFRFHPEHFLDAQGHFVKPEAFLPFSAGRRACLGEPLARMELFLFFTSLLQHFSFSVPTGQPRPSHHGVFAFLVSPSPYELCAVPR
How it was run: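 Human CYP2D6 (5 nM) with 30 uM Luciferin-ME EGE (at Km) in 100 mM KPO4, compound preincubated 10 min, then NADPH regeneration system for 60 min at room temperature. Luciferin read by luminescence; normalized to 1.43 uM quinidine.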

[12] = target: Cytochrome P450 2C19 (Homo sapiens) (UniProt P33261); assay: qHTS Assay for Inhibitors and Substrates of Cytochrome P450 2C19 (AID 899; active = well fitted curve in the direction sought with a large enough effect; an effect the other way counts as inactive or inconclusive; note: nearly all actives have a fitted effect of over 60% in size; note: potency is the fitted concentration of half-maximal effect); details: recombinant CYP2C19, luciferin-H EGE luminescence; series mostly up to 57.1 µM
Chain of Cytochrome P450 2C19 (Homo sapiens) (P33261 whole entry, looked up): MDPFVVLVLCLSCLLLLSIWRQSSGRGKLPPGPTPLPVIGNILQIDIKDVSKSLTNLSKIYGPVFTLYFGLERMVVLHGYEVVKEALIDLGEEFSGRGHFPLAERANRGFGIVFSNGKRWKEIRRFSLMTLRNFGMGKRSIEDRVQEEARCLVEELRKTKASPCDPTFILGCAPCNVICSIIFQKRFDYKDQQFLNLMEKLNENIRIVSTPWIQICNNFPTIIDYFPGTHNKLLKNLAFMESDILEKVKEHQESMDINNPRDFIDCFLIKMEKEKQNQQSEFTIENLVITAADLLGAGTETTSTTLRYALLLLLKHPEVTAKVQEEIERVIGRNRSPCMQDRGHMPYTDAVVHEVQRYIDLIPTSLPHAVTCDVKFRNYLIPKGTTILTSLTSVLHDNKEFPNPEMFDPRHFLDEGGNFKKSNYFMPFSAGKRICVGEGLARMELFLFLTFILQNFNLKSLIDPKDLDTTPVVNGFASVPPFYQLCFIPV
How it was run: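 5 nM human CYP2C19 with 10uM Luciferin-H EGE (at KM) in 50mM KPO4, compound preincubated 10 min at 37C, then NADPH regeneration for 60 min at 37C. Luciferin read by luminescence after detection reagent; normalized to 57uM ketoconazole as full inhibition.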

[13] = target: Cytochrome P450 2C9 (Homo sapiens) (UniProt P11712); assay: qHTS Assay for Inhibitors and Substrates of Cytochrome P450 2C9 (AID 883; active = well fitted curve in the direction sought with a large enough effect; an effect the other way counts as inactive or inconclusive; note: % is set by controls: 0 for no effect and ±100 for the full control effect; nearly all actives have a fitted effect of over 60% in size); details: recombinant CYP2C9, luciferin-H luminescence, 60 min; series mostly up to 57.1 µM
Chain of Cytochrome P450 2C9 (Homo sapiens) (P11712 whole entry, looked up): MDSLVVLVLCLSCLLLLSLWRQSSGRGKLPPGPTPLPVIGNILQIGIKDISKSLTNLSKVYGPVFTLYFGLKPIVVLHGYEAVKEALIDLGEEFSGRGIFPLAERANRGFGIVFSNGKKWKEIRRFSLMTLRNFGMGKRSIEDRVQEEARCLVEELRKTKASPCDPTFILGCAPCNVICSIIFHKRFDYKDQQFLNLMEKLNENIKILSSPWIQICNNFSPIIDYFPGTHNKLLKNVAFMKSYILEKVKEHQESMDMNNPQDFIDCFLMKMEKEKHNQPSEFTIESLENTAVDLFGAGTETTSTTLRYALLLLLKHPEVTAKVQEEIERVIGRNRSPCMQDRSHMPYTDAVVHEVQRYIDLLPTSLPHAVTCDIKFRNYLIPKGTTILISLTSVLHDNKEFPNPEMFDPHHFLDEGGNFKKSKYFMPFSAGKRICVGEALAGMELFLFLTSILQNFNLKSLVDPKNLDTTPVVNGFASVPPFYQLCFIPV
How it was run: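 Human CYP2C9 (10nM) with Luciferin-H at 100uM (its KM) in 25mM KPO4; compound preincubated 10 min at 37C, then NADPH regeneration for 60 min at 37C. Luciferin read by luminescence after detection reagent; normalized to 57uM sulphaphenazole as full inhibition.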

[14] = qHTS Assay for Identification of Small Molecule Agonists for Hypoxia Response Element Signaling Pathway (AID 914; active = well fitted activation curve with a large enough effect in the signal ratio, with a control signal flat, not every such curve was filed as active; the % refers to the signal ratio; note: potency is the fitted concentration of half-maximal effect; for activation: % of control where 0% means no effect); details: ME-180 (cervical carcinoma) HRE-bla reporter, beta-lactamase ratio, CoCl2, 17 h; activation: active compounds read high
How it was run: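 Reporter activity (beta-lactamase, CCF4 460nm/530nm ratio) in HRE-bla ME-180 cells is recorded after 17 h compound exposure with EC50 CoCl2 at 37 degrees Celsius. AC50 values come from titration data.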

[15] = NFAT Signaling Pathway (AID 444); details: Jurkat NFAT-bla M1, carbachol, beta-lactamase ratio, 5 h; at 7.69 µM (top of the series) unless noted
How it was run: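 Jurkat cells with NFAT-driven β-lactamase reporter and co-expressed M1 receptor, stimulated with carbachol (final 1 uM, ~EC50), compound titration, 5 h at 37 °C. CCF4 loaded 1 h at RT; 460/530 nm ratio gave %activity and AC50.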

[16] = target: Glucocorticoid receptor (Homo sapiens) (UniProt P04150); assay: GR-GFP Redistribution (AID 450;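 active = compounds whose dose series gives a full or clear partial fitted curve of increased nuclear translocation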; note: potency is the fitted concentration of half-maximal effect); details: U2OS GR-GFP nuclear translocation, laser cytometry, 2 h

O=C(Oc1ccccc1)N1CCC2(CCCN(c3ccc(-c4ccccc4)cc3)C2)CC1
inactive: Potency [1] > 11.4 µM | activity change, negative = inhibition [2] 27% | Potency [3] | activity, negative = inhibition [4] 6.94% | Potency [5] > 46 µM | Potency [6] | Potency [7] | Potency [8] | outcome [9]

COC(=O)N1CCC2(CC1)CCN(c1ccncc1)CC2
inactive: Potency [1] > 11.4 µM | activity change, negative = inhibition [2] 6.46% | Potency [3] | activity, negative = inhibition [4] 20.2% | Potency [5] > 46 µM | Potency [6] | Potency [7] | outcome [9]

CC(=O)N1CCC2(CC1)CCN(C(c1ccccc1)c1ccccc1)CC2
inactive: Potency [1] > 11.4 µM | activity change, negative = inhibition [2] -6.19% | Potency [3] | activity, negative = inhibition [4] -5.71% | Potency [5] > 46 µM | Potency [6] | Potency [10] | outcome [9]
active: Potency [8] 25.1 µM | Potency [11] 7.94 µM

O=S(=O)(c1ccccc1)N1CCC2(CCCN(Cc3ccncc3)C2)CC1
active: Potency [3] 12.6 µM | Potency [10] 3.98 µM | Potency [12] 0.316 µM
inactive: Potency [1] > 11.4 µM | activity change, negative = inhibition [2] -20.2% | activity, negative = inhibition [4] -3.44% | Potency [5] > 46 µM | Potency [6] | Potency [7] | Potency [8] | outcome [9]

O=C(c1cnccn1)N1CCC2(CC1)CN(Cc1cc(C(F)(F)F)cc(C(F)(F)F)c1)C2
active: Potency [11] 0.398 µM
inactive: Potency [1] > 11.4 µM | activity change, negative = inhibition [2] -17.8% | Potency [3] | activity, negative = inhibition [4] -1.36% | Potency [5] > 46 µM | Potency [6] | Potency [7] | outcome [9]

O=C(c1ccco1)N1CCC2(CCCN(c3ccccn3)C2)CC1
active: Potency [3] 10 µM
inactive: Potency [1] > 11.4 µM | activity change, negative = inhibition [2] -0.937% | activity, negative = inhibition [4] -3.59% | Potency [6] | Potency [7] | Potency [8] | outcome [9]

O=C(c1csnn1)N1CCC[C@@]2(CCN(c3ccncc3)C2)C1
inactive: Potency [1] > 11.4 µM | activity change, negative = inhibition [2] 13.9% | Potency [3] | activity, negative = inhibition [4] 8.6% | Potency [5] > 46 µM | Potency [6] | Potency [7] | outcome [9]

O=S(=O)(c1ccccc1)N1CCC2(CCCN(Cc3nccs3)C2)CC1
inactive: Potency [1] > 11.4 µM | activity change, negative = inhibition [2] -17.2% | Potency [3] | activity, negative = inhibition [4] -1.51% | Potency [5] > 46 µM | Potency [6] | Potency [7] | Potency [8] | outcome [9]
active: Potency [10] 3.16 µM

O=C(Nc1ccccc1)N1CC2(CCN(C(=O)c3cc(C(F)(F)F)cc(C(F)(F)F)c3)CC2)C1
inactive: Potency [1] > 11.4 µM | activity change, negative = inhibition [2] 12.7% | Potency [3] | Potency [5] > 46 µM | Potency [6] | Potency [7] | Potency [13] | outcome [9]

COc1ccccc1CN1CC2(CCN(S(=O)(=O)c3ccccc3)CC2)C1
inactive: Potency [1] > 11.4 µM | activity change, negative = inhibition [2] 18.5% | Potency [3] | activity, negative = inhibition [4] 7.2% | Potency [5] > 46 µM | Potency [6] | Potency [7] | Potency [13] | Potency [8] | Potency [11] | Potency [12] | outcome [9]

Cn1cccc1C(=O)N1CCC2(CCCN(c3ccccn3)C2)CC1
inactive: Potency [1] > 11.4 µM | activity change, negative = inhibition [2] -9.86% | activity, negative = inhibition [4] -6.89% | Potency [5] > 46 µM | Potency [6] | Potency [7] | Potency [8] | outcome [9]
active: Potency [3] 20 µM

Cn1c(=O)c(-c2cccs2)nc2cnc(Oc3ccccc3)nc21
active: Potency [3] 7.94 µM | Potency [14] 3.16 µM
inactive: Potency [1] > 11.4 µM | activity change, negative = inhibition [2] 12.2% | Potency [5] > 46 µM | Potency [7] | outcome [9]

COc1cccc(Cn2c(=O)c(C)nc3cnc(Oc4ccccc4)nc32)c1
inactive: Potency [1] > 11.4 µM | activity change, negative = inhibition [2] -12.2% | activity change, negative = inhibition [15] -3.17% | activity, negative = inhibition [4] -2.47% | Potency [16] > 9.22 µM | Potency [5] > 46 µM | Potency [6] | outcome [9]

CC(=O)N1CCC[C@@]2(CCN(c3ccccc3)C2)C1
inactive: Potency [1] > 11.4 µM | activity change, negative = inhibition [2] -11% | Potency [3] | activity, negative = inhibition [4] -6.46% | Potency [5] > 46 µM | Potency [6] | Potency [7] | Potency [8] | outcome [9]

O=S(=O)(c1ccccc1)N1CCC2(CC1)CN(Cc1ccccc1)C2
active: Potency [11] 0.158 µM
inactive: Potency [1] > 11.4 µM | activity change, negative = inhibition [2] 7.31% | Potency [3] | activity, negative = inhibition [4] 2.83% | Potency [5] > 46 µM | Potency [6] | Potency [7] | activation [14] 8.23% | outcome [9]

O=C(c1cnccn1)N1CCC2(CCCN(Cc3nccs3)C2)CC1
inactive: Potency [1] > 11.4 µM | activity change, negative = inhibition [2] -20.7% | activity, negative = inhibition [4] -4.76% | Potency [5] > 46 µM | Potency [6] | Potency [7] | Potency [8] | outcome [9]
active: Potency [3] 15.8 µM | Potency [11] 7.94 µM
